ATXN2 expr inh: reduces ATXN2 reporter expression in HEK-293 cells. HEK-293 ATXN2-luciferase reporter, luminescence, 24 h. Potency, µM (highest dose often 57 µM), actives largely listed as inhibitors. 0.72% of 360,000 active. AID 1745845; also: nearly all actives have a fitted effect of over 55% in size
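qHTS (up to 57 uM final) was run with 24 h compound exposure of reporter cells at 37 °C. Each well was multiplexed: SteadyGlo luminescence measured ATXN2-luciferase expression after a fluorogenic Gly-Phe-AFC viability readout (25 uM final).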
A549 viability: A549 cytotoxicity, counter-screen for Nrf2 inhibitors | A549 ARE-Fluc cells, CellTiter-Fluor viability, 18-24 h | Potency, µM (top dose mostly 46 µM), usual class: inhibitors | 0.16% of 390,000 active | AID 504648
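A549 ARE_Fluc cells in 5% FBS OPTI-MEM were exposed to compounds in concentration-response for 18-24 h at 37 deg C. Viability was read by CellTiter-Fluor fluorescence (Ex 405/Em 525) after 30 min, before the luciferase read.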
Nrf2 inh: Nrf2 pathway inhibition | A549 ARE-Fluc reporter, luciferase luminescence, 18-24 h | Potency, µM (highest dose often 46 µM), actives largely listed as inhibitors | 2.1% of 360,000 active; also: nearly all actives have a fitted effect of over 60% in size
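Two sequential reads on A549 ARE_Fluc cells exposed to compound for 18-24 h: a CellTiter-Fluor fluorescence read for viability, then a luciferase luminescence read for Nrf2/ARE activity.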
ATXN viability: viability counter-screen for ATXN expression inhibitors; Potency, µM (top dose mostly 56.7 µM), usual class: cytotoxic; 0.49% of 400,000 active; AID 651635; S2 cells (HEK-293 line with an ATXN2-luciferase reporter) viability, CellTiter-Fluor protease fluorescence, 24 h; also: nearly all actives have a fitted effect of over 40% in size
TGFb inhibitor: blocks TGF-b signaling. HepG2 CAGA-GFP TGF-b/SMAD3 reporter, GFP fluorescence, 18 h; TGF-beta stimulated, 500 pg/mL final. Potency, µM (doses to about 46.1 µM), actives largely listed as inhibitors. 1.2% of 410,000 active; also: nearly all actives have a fitted effect of over 65% in size
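Inhibition of TGF-beta-driven CAGA-GFP reporter expression in HEPG2 cells is measured by cellular GFP fluorescence after 18 h stimulation with 500 pg/mL recombinant TGF-beta in 1% FBS medium at 37 degrees C.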
HepG2 tox-1: HepG2 cytotoxicity, counter-screen for TGF-b inhibitors; HepG2 CAGA-GFP viability, ATP luminescence, 18 h; Potency, µM (titrated, usually from 46.1 µM), actives largely listed as cytotoxic; 0.76% of 410,000 active; AID 588856
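CellTiter-Glo luminescence gave cytotoxicity after 18 hours at 37 degrees C. The cells were HepG2 CAGA-GFP in 1% FBS DMEM, stimulated with 500 pg/mL TGF-beta after compound addition. %Activity was normalised to no-cell wells (complete cell-killing) and DMSO (no toxicity), and curves were fitted and classified.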
TGFb CAGA inh: TGF-b pathway inhibition, cherry-pick retest; shares compounds with TGFb inhibitor; HepG2 CAGA-GFP TGF-b reporter, GFP fluorescence, 18 h; cells stimulated with TGF-beta, 500 pg/mL; AID 720534; 63% of 1,600 active; Potency, µM (doses to about 46.1 µM), usual class: inhibitors; also: nearly all actives have a fitted effect of over 65% in size
HepG2 tox-2: HepG2 cytotoxicity, TGF-b inhibitor counterscreen; shares compounds with TGFb inhibitor; HepG2 CAGA-GFP viability, ATP luminescence, 18 h; cells stimulated with TGF-beta, 500 pg/mL; Potency, µM (doses to about 46.1 µM), usual class: inhibitors; 27% of 1,600 active; AID 720535; also: nearly all actives have a fitted effect of over 70% in size
CCL64 TGFb inh: orthogonal confirmation of TGF-b inhibitors in CCL64 cells | shares compounds with TGFb inhibitor | Potency, µM (doses to about 46.1 µM), most hits filed as inhibitors | CCL64 CAGA-GFP reporter, TGF-b stimulated, GFP fluorescence, 18 h | AID 720536 | 41% of 1,600 active; also: nearly all actives have a fitted effect of over 65% in size
COP TGFb inh: validation of TGF-b inhibitors in HepG2 COP promoter reporter | AID 720537 | shares compounds with TGFb inhibitor | 3% of 1,600 active | HepG2 COP-GFP TGF-b reporter, GFP fluorescence, 18 h; cells stimulated by added recombinant TGF-beta | Potency, µM (doses to about 46.1 µM), hits mostly inhibitors; also: nearly all actives have a fitted effect of over 70% in size
SK-N-SH 3D tox: kills SK-N-SH neuroblastoma spheroids in orthogonal 3D test. shares compounds with ATXN2 expr inh. 70% of 65 active. SK-N-SH 3D spheroid viability, PI/Hoechst imaging, 72 h. AID 1347135. Potency, µM (doses to about 30.7 µM), hits mostly inhibitors
SJ-GBM2 3D tox: SJ-GBM2 spheroid viability loss, orthogonal 3D screen. shares compounds with ATXN2 expr inh. SJ-GBM2 3D spheroid viability, PI/Hoechst imaging, 72 h. Potency, µM (series often up to 30.7 µM), usual class: inhibitors. 80% of 65 active
Daoy spheroid: kills Daoy spheroids in orthogonal 3D test | AID 1347137 | Potency, µM (series often up to 30.7 µM), usual class: inhibitors | shares compounds with ATXN2 expr inh | 50% of 65 active | Daoy 3D spheroid viability, PI/Hoechst imaging, 72 h
TC32 3D casp: activates caspase in TC32 3D spheroids; 30% of 65 active; Potency, µM (doses to about 30.7 µM), most hits filed as inhibitors; shares compounds with ATXN2 expr inh; TC32 3D spheroids, caspase-3/7 fluorescence imaging, 24 h
TC32 spheroid: reduced viability of TC32 3D spheroids, orthogonal test; shares compounds with ATXN2 expr inh; TC32 3D spheroid viability, PI/Hoechst imaging, 72 h; Potency, µM (series often up to 30.7 µM), actives largely listed as inhibitors; 60% of 65 active
MG63 spheroid: reduced viability of MG-63 (6-TG R) 3D spheroids, orthogonal test | shares compounds with ATXN2 expr inh | 50% of 65 active | MG-63 (6-TG R) 3D spheroid viability, PI/Hoechst imaging, 72 h | Potency, µM (titrated, usually from 30.7 µM), hits mostly inhibitors | AID 1347140
RD 3D tox: reduced viability of RD 3D spheroids, orthogonal test; Potency, µM (titrated, usually from 30.7 µM), actives largely listed as inhibitors; RD rhabdomyosarcoma 3D spheroid viability, PI/Hoechst imaging, 72 h; shares compounds with ATXN2 expr inh; 50% of 65 active
Numbers stand for hits; – = inactive; ? = inconclusive; · = not tested or not shown. In the library only some 3.8% were active in any assay of this set; here they are far more common. Calls follow the shape of the dose curve; as a rule, active = well fitted curve in the direction sought with a large enough effect; inconclusive = small, poorly fitted or top-dose-only effect, or another doubt; inactive = no such curve, though single readings can be large; an effect the other way counts as inactive or inconclusive.

SMILES	ATXN2 expr inh	A549 viability	Nrf2 inh	ATXN viability	TGFb inhibitor	HepG2 tox-1	SK-N-SH 3D tox	SJ-GBM2 3D tox	Daoy spheroid	TC32 3D casp	TC32 spheroid	MG63 spheroid	RD 3D tox	others
Cn1c(=O)c2c(ncn2CC(=O)Nc2ccccc2)n(C)c1=O	–	–	–	–	–	–	·	·	·	·	·	·	·
CC(C)(O)Cn1c(NC(=O)c2ccc(-c3cn[nH]c3)s2)nc2cc(CN3CCOCC3)ccc21	6.11µM	·	·	·	·	·	0.228µM	0.228µM	0.644µM	1.28µM	1.02µM	1.44µM	0.323µM
Clc1ccc2c(N/N=C/c3cccc(Br)c3)ccnc2c1	?	–	–	·	–	–	·	·	·	·	·	·	·
CCc1nc2ccc(C(=O)N3CCCCC3)cn2c1N(C)CCCc1ccccc1	–	·	·	–	?	–	·	·	·	·	·	·	·
COC(=O)Nc1nc2ccc(S(=O)c3ccccc3)cc2[nH]1 (stereo not given)	–	·	·	?	·	·	?	0.574µM	?	?	0.644µM	?	?
Cc1c2oc3c(C)ccc(C(=O)N[C@@H]4C(=O)N[C@H](C(C)C)C(=O)N5CCC[C@H]5C(=O)N(C)CC(=O)N(C)[C@@H](C(C)C)C(=O)O[C@@H]4C)c3nc-2c(C(=O)N[C@@H]2C(=O)N[C@H](C(C)C)C(=O)N3CCC[C@H]3C(=O)N(C)CC(=O)N(C)[C@@H](C(C)C)C(=O)O[C@@H]2C)c(N)c1=O	1µM	·	·	?	·	·	0.0029µM	0.0181µM	0.0256µM	?	0.0323µM	0.0288µM	0.0204µM
CCCCOc1ccccc1NC(=O)c1ccco1	–	–	–	–	–	–	·	·	·	·	·	·	·
Nc1ncnc2c1ncn2C1C=C(CO)C(O)C1O (stereo not given)	?	–	?	?	8.9µM	10µM	·	·	·	·	·	·	·	TGFb CAGA inh=?;HepG2 tox-2=0.13µM;CCL64 TGFb inh=?;COP TGFb inh=–
C[C@@]12O[C@@H](C[C@]1(O)CO)n1c3ccccc3c3c4c(c5c6ccccc6n2c5c31)CNC4=O	3.06µM	·	·	·	·	·	1.44µM	0.144µM	1.14µM	2.56µM	5.11µM	12.8µM	8.1µM
Cc1cccc(N2CCN(S(=O)(=O)c3ccc(F)c(C(=O)Nc4ccc(C(C)C)cc4)c3)CC2)c1C	–	–	·	?	–	–	·	·	·	·	·	·	·
N=c1n(Cc2ccc(Cl)cc2)c2ccccc2n1CC(O)COc1ccccc1 (stereo not given)	?	–	–	·	?	–	·	·	·	·	·	·	·
Nc1ccn([C@@H]2O[C@H](CO)[C@H](O)C2(F)F)c(=O)n1	0.217µM	·	·	·	·	·	?	0.144µM	?	–	0.323µM	0.574µM	?
COC1=C2C[C@@H](C)C[C@H](OC)[C@@H](O)[C@@H](C)C=C(C)[C@H](OC(N)=O)[C@@H](OC)C=CC=C(C)C(=O)NC(=CC1=O)C2=O	0.769µM	·	·	·	·	·	1.62µM	1.62µM	6.44µM	?	1.14µM	–	0.722µM
Cc1ccc(C(CC(=O)Nc2ccc(C)cc2C)N2Cc3ccccc3C2=O)cc1 (stereo not given)	?	?	?	–	?	–	·	·	·	·	·	·	·
CCCCc1nc2cc(C=CC(=O)NO)ccc2n1CCN(CC)CC	–	·	·	·	·	·	0.511µM	0.909µM	1.62µM	?	1.44µM	6.44µM	1.62µM
Cc1nn(C)c(C)c1CCNC(=O)Nc1cccc(Cl)c1C	–	–	·	–	–	–	·	·	·	·	·	·	·
Cc1ccc(Cn2c(=O)n(CC3CCC(C(=O)N4CCC(C)CC4)CC3)c(=O)c3sccc32)cc1 (stereo not given)	–	–	–	–	–	–	·	·	·	·	·	·	·
CN(C)/N=N/c1nc[nH]c1C(N)=O	–	·	·	–	·	·	–	?	–	–	–	–	–

From PubChem
